In PubChem BioAssay AID588458 (Sanford-Burnham Center for Chemical Genomics, 2011):
Out of some 360,000 compounds screened, about 3,000 (0.83%) were called active. Shown is part of a subset that was picked to be rich in actives. A number with no mark means an inactive call. Rule as the data show it: active = inhibition above about 50%; inactive = the rest.

The molecules below were run against DNA (cytosine-5)-methyltransferase 1 (Homo sapiens) (UniProt P26358) (assay: human DNMT1 methyltransferase inhibitors, primary screen, biochemical, molecular beacon, fluorescence, HinP1I cleavage, uHTS (AID 588458)). Settings: at 10 µM, stronger effect = higher value.
DNA (cytosine-5)-methyltransferase 1 (Homo sapiens), sequence (P26358 504-1616 limits assumed): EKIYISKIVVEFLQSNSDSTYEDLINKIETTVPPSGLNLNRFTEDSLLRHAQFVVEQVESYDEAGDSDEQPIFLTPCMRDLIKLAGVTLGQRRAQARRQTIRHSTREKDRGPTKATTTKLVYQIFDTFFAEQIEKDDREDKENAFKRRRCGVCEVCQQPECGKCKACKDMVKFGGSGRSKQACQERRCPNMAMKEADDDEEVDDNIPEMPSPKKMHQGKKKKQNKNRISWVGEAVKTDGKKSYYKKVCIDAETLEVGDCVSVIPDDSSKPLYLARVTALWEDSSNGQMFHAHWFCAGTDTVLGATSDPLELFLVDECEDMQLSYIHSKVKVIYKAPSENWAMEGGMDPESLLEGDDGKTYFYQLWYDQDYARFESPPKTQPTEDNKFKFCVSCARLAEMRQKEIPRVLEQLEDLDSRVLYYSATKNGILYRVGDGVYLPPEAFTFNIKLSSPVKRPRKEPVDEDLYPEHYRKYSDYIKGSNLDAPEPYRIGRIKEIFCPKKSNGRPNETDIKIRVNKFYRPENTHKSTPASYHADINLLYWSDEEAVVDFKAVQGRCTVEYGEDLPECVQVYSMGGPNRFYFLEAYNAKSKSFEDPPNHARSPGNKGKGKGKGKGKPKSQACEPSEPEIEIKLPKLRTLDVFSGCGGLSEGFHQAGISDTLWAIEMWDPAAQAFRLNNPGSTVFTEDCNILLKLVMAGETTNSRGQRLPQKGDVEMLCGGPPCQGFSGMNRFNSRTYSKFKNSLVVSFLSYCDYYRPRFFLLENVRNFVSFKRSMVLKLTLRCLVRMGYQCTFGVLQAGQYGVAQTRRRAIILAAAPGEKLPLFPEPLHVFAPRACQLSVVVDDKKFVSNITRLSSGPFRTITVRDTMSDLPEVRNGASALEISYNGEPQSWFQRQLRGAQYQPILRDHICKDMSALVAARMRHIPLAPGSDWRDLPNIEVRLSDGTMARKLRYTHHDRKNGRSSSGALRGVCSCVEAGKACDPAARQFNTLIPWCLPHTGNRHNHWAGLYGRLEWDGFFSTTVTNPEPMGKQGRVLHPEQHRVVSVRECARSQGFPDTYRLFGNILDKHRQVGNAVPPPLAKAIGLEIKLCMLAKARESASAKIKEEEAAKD

SMILES | inhibition (reported as % activation of signal)
Cc1cccc(C(=O)N2CCC(c3nc4ccccc4s3)CC2)c1 | -3.99%
CCCCN1C(=O)/C(=C/C=C2/C=Cc3ccccc3N2CC)SC1=S | 3.13%
O=C(Nc1nnc(C2COc3ccccc3O2)o1)c1ccc(F)cc1 (stereo not given) | 2.41%
O=C(NCCc1cccc(F)c1)C1CC(O)CN1C(=O)Nc1ccccc1 (stereo not given) | 7.51%
C=CC1=C(C(=O)O)N2C(=O)[C@@H](NC(=O)/C(=N/OCC(=O)O)c3csc(N)n3)[C@H]2SC1 | -43.7%
OCCCC1CCCCN1Cc1nc(Cc2ccccc2Cl)no1 (stereo not given) | 0.35%
CC(CCc1ccc(O)cc1)NCc1ccc(Cl)cc1Cl (stereo not given) | 1.55%
O=C(Nc1cccc(-c2nc3ccccc3[nH]2)c1)c1ccc(C(=O)Nc2cccc(-c3nc4ccccc4[nH]3)c2)cc1 | 56.8% (active)
CCNC(=O)C1CCCN(C(=O)c2cc(F)ccc2C)CC1 (stereo not given) | 58% (active)
O=C(Nc1nnc(SCc2ccccc2Cl)s1)c1cccc([N+](=O)[O-])c1 | -4.99%
Cc1cccc(CC(=O)N2CCN=C2SCc2ccc([N+](=O)[O-])cc2)c1 | -5.45%
Cc1cc2c(cc1C)N1C(=O)c3cc4ccccc4cc3NC(=O)C1C(=O)N2 (stereo not given) | 40.5%
COc1ccc(S(=O)(=O)N2CCC(C(=O)OCC(=O)c3ccccc3)CC2)cc1[N+](=O)[O-] | 6.89%
O=C(NCc1ccncc1)c1ccc(NS(=O)(=O)c2cccc([N+](=O)[O-])c2)cc1 | -0.75%
Cc1cc(N2CCCC2)ccc1NC(=O)COc1ccc(Cl)cc1 | 59.6% (active)
Cc1ccc(/C=C/C(=O)Nc2ccc([N+](=O)[O-])c(NC(=O)/C=C/c3ccc(C)o3)c2)o1 | 86.1% (active)
COc1ccc(-c2cc(NC=O)c3ncc(-c4cc(OC)c(OC)c(OC)c4)n3c2)c(OC)c1 | -21.8%
COc1cccc(/C=C2\SC(=N)N(c3ccc(F)cc3)C2=O)c1 | 29.4%
COc1ccc(-n2c(SCC(=O)Nc3sc4c(c3C#N)CCCC4)nnc2-c2ccc(O)cc2)cc1 | 67.7% (active)
Nc1c(C(=O)O)cnn1-c1ccccc1 | -0.06%
CCOc1ccc2[nH]c(=S)sc2c1 | 0.55%
Cc1ccccc1CC1(CO)CCCN(Cc2ccc3c(c2)OCCO3)C1 (stereo not given) | -0.5%
O=C(CCC1CCCC1)N=C1SC2CS(=O)(=O)CC2N1Cc1ccccc1 (stereo not given) | 14.4%

SMILES | inhibition (reported as % activation of signal)
O=C(Nc1ccc(Cl)cc1)c1cccc(OC(=S)N2CCOCC2)c1 | 0.14%
CCc1nn(-c2cc(Oc3cccc4ccccc34)nc(-c3ccccc3)n2)c(N)c1C#N | 56.2% (active)
CCCOc1ccc(F)cc1-c1cc(C(=O)Nc2ccc(F)cc2)[nH]n1 | -1.3%
CCOc1ccccc1/C=c1\sc2nc(-c3ccco3)nn2c1=O | 93.3% (active)
Nc1ncnc(Nc2cccc(Cl)c2Cl)n1 | 0.57%
Cc1ccc(C(C(=O)NCC2CCCO2)N(C(=O)c2snc(C(N)=O)c2N)c2ccc(C(C)C)cc2)o1 (stereo not given) | 0.65%
CC1(C)CC(=O)C(C2c3ccccc3S(=O)(=O)c3ccccc32)C(=O)C1 | 1.21%
COc1cccc(CN(C)CC(=O)Nc2sc3c(c2C#N)CCC3)c1 | -0.9%
O=C(c1ccco1)N1CCN(C(=O)C2CCCN(S(=O)(=O)c3cccc4nsnc34)C2)CC1 (stereo not given) | 0.5%
CC(C(=O)NC1CCS(=O)(=O)C1)N1C(=O)/C(=C/c2ccc(Cl)cc2)SC1=S (stereo not given) | -2.43%
NNc1cccc(C=Cc2ccccc2)cc1=O | 75.5% (active)
COc1cccc(-c2cc3nc(NCc4ccccc4OC)n(C)c(=O)c3s2)c1 | -11.8%
CC1CCN(CCCNC(=O)CN2C(=O)CSc3ccc(S(=O)(=O)N4CCCCC4)cc32)CC1 | 0.73%
CCOC(=O)N1CCN(Cc2nc3c(c(=O)n(C)c(=O)n3C)n2Cc2ccccc2)CC1 | 1.29%
O=C(COc1ccccc1)Nc1ccc(F)cc1 | 2.46%
CC1(Oc2cccc(F)c2)CCN(Cc2ccccc2OC(F)F)C1 (stereo not given) | 8.51%
COC(=O)CCCCC1=CCC2C(=O)C=C(O)C2C1 (stereo not given) | 92.7% (active)
CCCNC(=O)c1cc(C2CCCN(C(=O)c3ccc4c(c3)CCO4)C2)on1 (stereo not given) | -0.91%
COc1ccccc1NC(=O)Nc1nnc(Cc2ccc(F)cc2)s1 | 9.56%
CCN(CC(=O)NCC(=O)Nc1cccc(C)c1C)Cc1ccccc1 | 0.32%
C=CC[C@H](CC(=O)NCCO)C(=O)N[C@@H](COC(=O)[C@@H](CC=C)Cc1ccc(F)cc1)Cc1c[nH]c2ccccc12 | -10.1%
COc1cccc(C(=O)Nc2ccc3nc4n(c(=O)c3c2)CCCCC4)c1 | 3.72%
CSC1=NC2(C)CCCCC2C12C=CC(=O)C=C2 (stereo not given) | -0.69%

SMILES | inhibition (reported as % activation of signal)
C=Cc1ccc(C(=O)N2CCCC(CCC(=O)N3CCN(c4ccccn4)CC3)C2)cc1 (stereo not given) | 80.1% (active)
Cc1ccc(-n2c(SCC(=O)N3CCC(C(=O)O)CC3)nc3ccccc3c2=O)cc1C | -1.54%
O=C(Nc1ccccc1)c1cc2ccccc2[nH]1 | -1.95%
Oc1ccc2ccc3cccc[n+]3c2c1 | 59% (active)
Nc1nc(Br)c2ccccc2c1-c1ccc(F)cc1 | -9.34%
O=C(Oc1ccc(-c2nc(-c3ccccn3)no2)cc1)c1ccccc1 | 52.9% (active)
Cc1nnc(SCC2=C(C(=O)O)N3C(=O)C(NC(=O)Cn4nc(C)c(Cl)c4C)C3SC2)s1 (stereo not given) | 2.36%
CCc1nnc(NC(=O)c2ccco2)s1 | 4.22%
CCN(C(=O)CSc1nnc2ccccn12)C1CCS(=O)(=O)C1 (stereo not given) | 3.22%
COc1cc(NS(=O)(=O)c2ccc(N/C=C(\C=O)c3nc4cc(Cl)ccc4o3)cc2)nc(OC)n1 | -2.63%
CN(Cc1cc2cc(F)ccc2[nH]1)Cc1nc(-c2cnccn2)no1 | 0.73%
CCc1nc2c(OCCOc3ccc(F)cc3)cccn2c1N(C)C(=O)c1ccccc1F | -4.23%
O=C1C(Cl)=C(Oc2ccccc2)C(=O)c2ccccc21 | 78.2% (active)
COc1cc2c(cc1OC)C(Cc1cc(OC)c(OC)cc1[N+](=O)[O-])=NCC2 | -13.1%
CCCC(C(=O)NCc1ccco1)N(C(=O)CNS(=O)(=O)c1ccccc1)C1CCCC1 (stereo not given) | 0.13%
C=CCC[C@H](Cc1ccc(F)cc1)C(=O)OC[C@@H](Cc1c[nH]c2ccccc12)NC(=O)[C@H](CC=C)CC(=O)N[C@H](CO)Cc1ccccc1 | 4.02%
CC(=O)c1ccc(Nc2nc(C(N)c3ccccc3Cl)cs2)cc1 (stereo not given) | -17.7%
O=C(NNc1c2ccccc2nc2ccccc12)c1cc2ccccc2cc1O | -19.2%
Cc1ccccc1NC(=O)Cn1c(=O)n(CC2CCCO2)c(=O)c2ccccc21 (stereo not given) | 1.1%
CC(C)N=C1CCCC1C(=S)SSC(=S)C1CCCC1=NC(C)C (stereo not given) | -10.8%
Cc1ccc(CNC(=O)CSc2nnc3c(n2)[nH]c2ccc(F)cc23)cc1 | 57.3% (active)
CC1(C(=O)NS(=O)(=O)c2ccccc2)CCN1C(=O)C/C=C/c1ccccc1 (stereo not given) | 84.5% (active)
COc1ccc(Cl)cc1NC(=O)COC(=O)c1ccc(Br)o1 | -6%

SMILES | inhibition (reported as % activation of signal)
COc1cc2c(cc1O)C(SC)=NC(C)(C)C2 | 0.55%
COc1cc(C(=O)Nc2cc(C(F)(F)F)ccc2-n2cncn2)cc(OC)c1OC | -2.48%
COc1cc(C(C)=O)ccc1OC(C)C(=O)Nc1ccc(S(=O)(=O)N2CCCC2)cc1 (stereo not given) | -3.33%
O=C(CN1CCCSc2ccccc21)N1CCN(S(=O)(=O)c2ccccc2)CC1 | -0.81%
CC(C)CCSc1ncnc2c1oc1nc3c(cc12)COC(C)(C)C3 | 0.16%
O=C(COC(=O)CNS(=O)(=O)c1ccc(F)c(F)c1F)NC1CCCC1 | 1.29%
CCCS(=O)(=O)NC(=O)C1(C)CCN(C(=O)c2sccc2C)C1 (stereo not given) | -0.36%
Cc1ccc(SCC(=O)NC(=O)NCc2ccco2)c(C)c1 | 48.3%
CCCn1nc(C(=O)NNC(=O)CCOc2ccccc2OCC)c2ccccc2c1=O | 0.9%
O=C(COC(=O)c1ccc(S(=O)(=O)N2CCc3ccccc3C2)cc1)NC(=O)NCc1ccco1 | 4.21%
O=C(CCNC(=O)c1ccccc1)NN=Cc1ccc(Br)o1 | 50.6% (active)
CNc1ccc(SC#N)cc1 | -16.1%
C=CCn1c(=S)[nH]c2scc(-c3ccco3)c2c1=O | 94.1% (active)
C#Cc1ccc(NC(=O)C2(C)CCN2C(=O)Cc2ccc(-c3ccccc3)cc2)cc1 (stereo not given) | -17.3%
COc1cc(F)ccc1-c1cc(C(=O)NCC2CCCCC2)[nH]n1 | -0.63%
Cc1cnc(CN(C)C(=O)C2CCC(=O)N(CCc3cccc(F)c3)C2)[nH]1 (stereo not given) | 1.88%
Cc1cc(NC(=O)C(C)SCC(=O)Nc2cccc(S(=O)(=O)N3CCCCCC3)c2)no1 (stereo not given) | 3.04%
COc1ccccc1NC(=O)C(CC(=O)O)Cc1cc(C)cc(C)c1 (stereo not given) | 7.02%
Cc1cc(C)nc(NS(=O)(=O)c2ccc(N/C=C\C(=O)c3cccs3)cc2)n1 | -0.17%
Cc1ccc2cc(C)c(N3CCN(c4ccc(F)cc4)CC3)nc2c1 | 2.96%
CCCCn1nnnc1C(c1cccc(OC)c1OC)N1CCN(C/C=C/c2ccccc2)CC1 (stereo not given) | -2.12%
